# Laboratory results reported in the antibiotic and cytotoxicity screens of Wong et al. (2023).
# In all, about 39,000 compounds went through this assay and about 3,300 (8.5%) were called active. Shown is part of a subset that was picked to be rich in actives.
# System: HepG2
# Test: cytotoxicity call (relative viability < 0.9)
# Settings: 10 µM
row,Compound,cytotoxicity call
1,CNc1cc(=O)n(C)c(=O)n1C,inactive
2,C[C@H]1CN([C@@H](C)CO)C(=O)Cc2cc(NC(=O)Nc3ccc(C(F)(F)F)cc3)ccc2O[C@@H]1CN(C)Cc1ccc(C(F)(F)F)cc1,inactive
3,Cc1cccnc1[C@H](c1ccc(F)cc1)N(C)C(=O)C1CCN(CCOc2ccc(Cl)cc2Cl)CC1,inactive
4,C=CC[C@@H](CC(=O)N(CCO)Cc1ccccc1)C(=O)N[C@@H](COC(=O)[C@H](CC=C)Cc1ccc(F)cc1)Cc1c[nH]c2ccccc12,active
5,C[C@@H]1CCCCO[C@@H](CN(C)C(=O)c2ccncc2)[C@@H](C)CN([C@@H](C)CO)C(=O)c2cc(NS(=O)(=O)c3cn(C)cn3)ccc2O1,inactive
6,C[C@@H]1CN([C@@H](C)CO)C(=O)Cc2cc(NC(=O)CCN3CCOCC3)ccc2O[C@@H]1CN(C)CC1CC1,inactive
7,CCOC(=O)N1CCN(C[C@@H](O)Cn2c(=O)c3c(ncn3C)n(C)c2=O)CC1,inactive
8,C[C@@H]1CCCCO[C@H](CN(C)C(=O)NC2CCCCC2)[C@@H](C)CN([C@@H](C)CO)C(=O)c2cc(NC(=O)NC3CCCCC3)ccc2O1,inactive
9,C[C@H]1CCCCO[C@@H](CN(C)C(=O)Nc2ccc(C(F)(F)F)cc2)[C@@H](C)CN([C@@H](C)CO)C(=O)c2cc(N(C)C)ccc2O1,inactive
10,C[C@@H]1CCCCO[C@@H](CN(C)Cc2ccccc2)[C@H](C)CN([C@H](C)CO)C(=O)c2cc(NC(=O)Nc3ccc4c(c3)OCO4)ccc2O1,inactive
11,C[C@@H]1CCCCO[C@@H](CN(C)CC2CC2)[C@H](C)CN([C@@H](C)CO)C(=O)c2cc(NC(=O)Nc3ccc(F)cc3)ccc2O1,inactive
12,C[C@@H]1CN([C@H](C)CO)C(=O)c2cccc(NS(=O)(=O)c3cn(C)cn3)c2O[C@H]1CN(C)CC1CC1,inactive
13,Cc1noc(C)c1S(=O)(=O)N(C)C[C@@H]1Oc2ccc(NC(=O)Cc3ccccc3)cc2CC(=O)N([C@@H](C)CO)C[C@H]1C,inactive
14,COc1ccc(NC(=O)Nc2ccc3c(c2)C(=O)N([C@H](C)CO)C[C@H](C)[C@@H](CN(C)CC2CCCCC2)OCCCC[C@H](C)O3)cc1,inactive
15,COc1ccc(S(=O)(=O)Nc2ccc3c(c2)C(=O)N([C@H](C)CO)C[C@@H](C)[C@H](CN(C)Cc2ccc(C(F)(F)F)cc2)OCCCC[C@@H](C)O3)cc1,active
16,Fc1ccc(-c2nc3ccc4ccccc4c3c3c2CCC3)cc1,inactive
17,CC1(C)SC2C(NC(=O)Cc3ccccc3)C(=O)N2C1C(=O)[O-].[K+] (stereo not drawn),inactive
18,COc1cc2nc(N3CCN(C(=O)C4COc5ccccc5O4)CC3)nc(N)c2cc1OC.CS(=O)(=O)O (stereo not drawn),inactive
19,NC(CO)C(=O)O (stereo not drawn),active
20,Cc1noc(C)c1NC(=O)Nc1ccc2c(c1)C(=O)N([C@H](C)CO)C[C@H](C)[C@H](CN(C)Cc1ccc(-c3ccccc3)cc1)O2,inactive

row,Compound,cytotoxicity call
1,C[C@@H]1CN([C@H](C)CO)C(=O)c2cccc(NC(=O)Nc3ccc(C(F)(F)F)cc3)c2O[C@@H]1CN(C)CC1CCCCC1,active
2,C[C@@H]1CCCCO[C@@H](CN(C)C(=O)Nc2ccc(C(F)(F)F)cc2)[C@@H](C)CN([C@H](C)CO)C(=O)c2cc(NS(=O)(=O)c3cccs3)ccc2O1,inactive
3,C[C@@H]1CN([C@H](C)CO)C(=O)c2cc(NC(=O)C3CC3)ccc2O[C@@H]1CN(C)Cc1ccc(Oc2ccccc2)cc1,inactive
4,C[C@H]1CN([C@@H](C)CO)C(=O)Cc2cc(NC(=O)Cc3ccccc3)ccc2O[C@@H]1CN(C)Cc1ccc(Cl)c(Cl)c1,inactive
5,COC(=O)c1cc(S(=O)(=O)N2CCOCC2)cn1C,inactive
6,COc1cc(N)ccn1,active
7,C[C@@H]1CN([C@H](C)CO)C(=O)c2cccc(NS(=O)(=O)c3cn(C)cn3)c2O[C@H]1CN(C)S(=O)(=O)c1ccccc1,inactive
8,CNC(=O)C[C@H]1CC[C@@H]2[C@H](COC[C@H](O)CN2C(=O)Nc2cccc(OC)c2)O1,inactive
9,Cc1cc(=O)oc2c(O)c(O)ccc12,active
10,C[C@@H]1CCCCO[C@@H](CN(C)S(=O)(=O)c2ccccc2)[C@@H](C)CN([C@@H](C)CO)C(=O)c2cc(NC(=O)Nc3ccc4c(c3)OCO4)ccc2O1,inactive
11,COc1ccc(CN(C)C[C@@H]2OCCCC[C@@H](C)Oc3ccc(NC(=O)Nc4ccc(C(F)(F)F)cc4)cc3C(=O)N([C@@H](C)CO)C[C@@H]2C)cc1,active
12,COc1ccc(CN(C)C[C@@H]2OCCCC[C@@H](C)Oc3ccc(NC(=O)Nc4ccc(C(F)(F)F)cc4)cc3C(=O)N([C@H](C)CO)C[C@H]2C)cc1,active
13,C[C@H](CO)N1C[C@H](C)[C@@H](CN(C)S(=O)(=O)c2cn(C)cn2)Oc2c(NC(=O)CCCN(C)C)cccc2C1=O,inactive
14,CC(C)NC(=O)Nc1ccc2c(c1)CC(=O)N([C@@H](C)CO)C[C@@H](C)[C@@H](CN(C)S(=O)(=O)c1cccs1)O2,active
15,COc1ccc(NC(=O)N(C)C[C@@H]2OCCCC[C@H](C)Oc3ccc(NC(=O)Nc4ccc(C(F)(F)F)cc4)cc3C(=O)N([C@@H](C)CO)C[C@@H]2C)cc1,inactive
16,C[C@H](CO)N1C[C@H](C)[C@@H](CN(C)C(=O)Nc2ccc(C(F)(F)F)cc2)Oc2c(NC(=O)c3nc4ccccc4s3)cccc2C1=O,inactive
17,COc1cccc(C#Cc2cnc3c(c2)C(=O)N([C@@H](C)CO)C[C@@H](C)[C@H](CN(C)C(=O)C2CCC2)O3)c1,inactive
18,COc1ccccc1C(=O)Nc1ccc2c(c1)C(=O)N(C)[C@H]1CC[C@H](CC(=O)NCc3ccc(Cl)c(Cl)c3)O[C@H]1CO2,active
19,COCC(=O)N(C)C[C@H]1Oc2cc(-c3ccc(C#N)cc3)ccc2S(=O)(=O)N([C@H](C)CO)C[C@@H]1C,inactive
20,Cc1cc(-c2ccc3ccccc3n2)nc2ccc3ccccc3c12,inactive

row,Compound,cytotoxicity call
1,C[C@@H]1CCCCO[C@H](CN(C)Cc2ccccc2)[C@@H](C)CN([C@H](C)CO)C(=O)c2cc(NC(=O)c3ccncc3)ccc2O1,inactive
2,C[C@@H]1CCCCO[C@@H](CN(C)S(=O)(=O)c2ccc(Cl)cc2)[C@@H](C)CN([C@H](C)CO)C(=O)c2cc(NC(=O)NC3CCCCC3)ccc2O1,inactive
3,Cc1csc2sc(C(=O)Oc3ccc(Cl)cc3)c(C)c12,inactive
4,C[C@@H]1CN([C@@H](C)CO)C(=O)c2cccc(NS(=O)(=O)c3ccc(F)cc3)c2O[C@@H]1CN(C)S(=O)(=O)c1cccs1,inactive
5,C[C@H](CO)N1C[C@H](C)[C@@H](CN(C)C(=O)Cc2ccccc2)OCCCC[C@H](C)Oc2ccc(NS(=O)(=O)c3cccs3)cc2C1=O,inactive
6,C[C@@H]1CN([C@@H](C)CO)C(=O)Cc2cc(NC(=O)C3CC3)ccc2O[C@H]1CN(C)C(=O)Nc1ccc2c(c1)OCO2,inactive
7,C[C@@H]1CN([C@H](C)CO)C(=O)c2cc(NC(=O)CCCCCC(=O)Nc3ccccc3N)ccc2O[C@@H]1CN(C)S(C)(=O)=O,inactive
8,Cn1c(=O)c2cc(S(=O)(=O)N3CCOCC3)ccc2n(C)c1=O,inactive
9,COc1cccc(C#Cc2ccc3c(c2)O[C@@H](CN(C)C(C)=O)[C@H](C)CN([C@H](C)CO)S3(=O)=O)c1,inactive
10,C[C@H](CO)N1C[C@H](C)[C@H](CN(C)Cc2ccc(C(=O)O)cc2)Oc2ccc(NC(=O)Nc3cccc4ccccc34)cc2C1=O,inactive
11,C[C@H]1CN([C@@H](C)CO)C(=O)Cc2cc(NS(=O)(=O)c3cn(C)cn3)ccc2O[C@H]1CN(C)C,inactive
12,O=C(C[C@H]1CC[C@@H]2[C@H](COC[C@H](O)CN2S(=O)(=O)c2ccccc2)O1)N1CCOCC1,inactive
13,C[C@@H]1CN([C@@H](C)CO)C(=O)Cc2cc(NS(=O)(=O)c3ccc(Cl)cc3)ccc2O[C@@H]1CN(C)Cc1ccc(C(=O)Nc2ccccc2N)cc1,inactive
14,O=C(C[C@@H]1CC[C@H](NS(=O)(=O)c2ccccc2)[C@H](CO)O1)NCc1ccncn1,inactive
15,C[C@@H]1CN([C@@H](C)CO)C(=O)c2cc(NC(=O)Nc3ccc4c(c3)OCO4)ccc2O[C@@H](C)CCCCO[C@H]1CN(C)CC1CCCCC1,active
16,C[C@H]1CN([C@@H](C)CO)C(=O)c2cc(C#Cc3cccnc3)cnc2O[C@@H]1CN(C)S(=O)(=O)c1ccccc1F,inactive
17,O=c1[nH]c(=O)n([C@@H]2C[C@@H](O)[C@@H](CO)O2)cc1F,inactive
18,O=c1nc(NCc2ccco2)cc[nH]1,inactive
19,O=C(C[C@@H]1CC[C@@H]2[C@H](COC[C@H](O)CN2S(=O)(=O)c2ccc(F)cc2)O1)NCc1ccc(Cl)c(Cl)c1,inactive
